The nature of this experiment: miR-122 Renilla sensor signal increase in Huh7, primary screen, miR-122 inhibitor project, cell-based, single point, plate reader (AID 602342).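 Note: higher luciferase means less miR-122 activity so hits act as miR-122 inhibitors.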 Conditions: Huh7 miR-122 Renilla luciferase sensor, 48 h, active compounds read high, neutral wells = 0, positive control = 100.

Structures are written as SMILES. Among all 340,000 compounds or so, about 1,000 (0.29%) were called active. The full list was thinned out, with actives kept by preference. Unmarked numbers belong to inactive results.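 Rule for the calls: active = mean replicate activation score at least 90 and every replicate individually at or above 90; inconclusive = only one of the two criteria met; inactive = neither criterion met.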

Results on 67 compounds are retold here after PubChem BioAssay AID602342 (Broad Institute, 2012).

`COc1ccccc1NC(=O)N1C[C@H]2[C@@H](c3ccccc31)[C@H](CO)N2Cc1ccc2c(c1)OCO2`: the activation (reporter increase) (at 16.7 µM unless noted) was 28.6%.

As to `COc1ccc(C(=O)N2C[C@@H]3[C@H](c4ccccc42)[C@H](CO)N3Cc2ccc3c(c2)OCO3)cc1`, for the setting “at 16.7 µM unless noted”, the activation (reporter increase) is 247% (active).

As to `COc1cccc(CN2[C@H](CO)[C@@H]3c4ccccc4N(C(=O)c4ccncc4)C[C@@H]32)c1`, the activation (reporter increase) (at 16.7 µM unless noted) is 46.9%.

Take `O=C(c1ccncc1)N1C[C@H]2[C@@H](c3ccccc31)[C@H](CO)N2C(=O)c1ccccn1`: for the setting “at 16.7 µM unless noted”, the activation (reporter increase) was -28.6%. With `C/C=C/c1ccc([C@H]2[C@@H](CO)N(S(C)(=O)=O)[C@@H]2CN(C)C(=O)CC)cc1`, the activation (reporter increase) (at 16.7 µM unless noted) is 6.25%. Turning to `CN1C(=O)c2cc(NS(=O)(=O)c3ccc(Cl)cc3)ccc2OC[C@@H]2O[C@H](CC(=O)O)CC[C@@H]21`, under “at 16.7 µM unless noted”, the activation (reporter increase) was 5.56%. Turning to `O=C(Nc1ccc2c(c1)[C@H]1C[C@@H](CC(=O)N3CCc4ccccc4C3)O[C@H](CO)[C@H]1O2)Nc1ccccc1F`, the activation (reporter increase) (at 16.7 µM unless noted) was -7.95%.

Regarding `CO[C@@H]1CN(C)C(=O)c2ccc(NS(=O)(=O)c3ccc(Cl)cc3)cc2OC[C@@H](C)N(C)C[C@H]1C`, the activation (reporter increase) (at 16.7 µM unless noted) was -8.17%. On the same count and under the same terms, to `Cc1ccc(C(=O)Nc2ccccc2C(=O)NC2CCCCC2)cc1S(=O)(=O)N1CCOCC1` belongs -2.85% [at 12.5 µM]; to `C=CCNC(=O)c1ccccc1NC(=O)c1ccc(Cl)c(S(=O)(=O)Nc2cccc(C)c2C)c1`, 155% [at 12.5 µM] (active). As to `COC(=O)c1ccc(C(=O)Nc2cc(Cl)ccc2Cl)cc1NC(=O)c1ccccc1C`, the activation (reporter increase) (at 16.7 µM unless noted) was -1.04% [at 12.5 µM]. On the same count and under the same terms, to `CCC(=O)N(C)C[C@@H]1Oc2ncc(C#C[C@H](C)O)cc2C(=O)N([C@@H](C)CO)C[C@@H]1C` belongs 1.39%.

In the case of `Cc1ccccc1S(=O)(=O)N1C[C@H](O)COC[C@H]2O[C@H](CC(=O)N3CCCCC3)CC[C@@H]21`, where the note is “at 16.7 µM unless noted”, the activation (reporter increase) is 8.99%.

On to `Cc1cccc(NS(=O)(=O)c2ccc(-c3cnc(C4CC4)o3)cc2)c1`, for which the activation (reporter increase) (at 16.7 µM unless noted) is 186% [at 12.5 µM] (active). The same measure, in the same setting: to `Cc1cccc(CNS(=O)(=O)c2ccc(-c3cnc(C4CC4)o3)cc2)c1` belongs 3.02% [at 12.5 µM].

As for `COc1ccc(CNS(=O)(=O)c2ccc(-c3cnc(C4CC4)o3)cc2)cc1`, the activation (reporter increase) (at 16.7 µM unless noted) is -3.38% [at 12.5 µM]. On the same count and under the same terms, under `C[C@@H]1CN([C@H](C)CO)C(=O)c2cccc(NS(=O)(=O)c3ccc(F)cc3)c2O[C@H]1CN(C)Cc1ccc(Oc2ccccc2)cc1` stands 3.49%. Regarding `O=C(NC1CCCC1)[C@H]1[C@H](CO)[C@H]2Cn3c(ccc(-c4ccccc4)c3=O)[C@H]2N1CCc1ccccc1`, the activation (reporter increase) (at 16.7 µM unless noted) was -0.306%.

Consider `C[C@H](CO)N1C[C@H](C)[C@H](CN(C)C(=O)Nc2ccccc2C(F)(F)F)OCc2cn(nn2)CCCC1=O`, for which the activation (reporter increase) (at 16.7 µM unless noted) is -4.03%. On to `N=c1n(Cc2ccc(Cl)cc2)c2ccccc2n1CC(O)c1ccco1` (stereo not drawn), for which the activation (reporter increase) (at 16.7 µM unless noted) is 262% [at 12.5 µM] (active). `Cn1c(=N)n(CC(O)c2cccs2)c2ccccc21` (stereo not drawn): the activation (reporter increase) (at 16.7 µM unless noted) is -2.61% [at 12.5 µM]. With `C[C@H](CO)N1C[C@H](C)[C@@H](CN(C)C(=O)Nc2ccc3c(c2)OCO3)OCCCC[C@H](C)Oc2ccc(NC(=O)Nc3ccc(F)cc3)cc2C1=O`, the activation (reporter increase) (at 16.7 µM unless noted) was -4.3%. `Cc1noc(C)c1S(=O)(=O)N(C)C[C@@H]1OCCCC[C@H](C)Oc2ccc(NC(=O)Nc3ccc4c(c3)OCO4)cc2C(=O)N([C@H](C)CO)C[C@H]1C`: the activation (reporter increase) (at 16.7 µM unless noted) is -8.18%.

Turning to `O=C(Nc1ccccc1)[C@@H]1[C@@H](CO)[C@@H]2Cn3c(cccc3=O)[C@@H]2N1C(=O)C1CC1`, the activation (reporter increase) (at 16.7 µM unless noted) was -0.104%.

For `C[C@@H]1CN([C@H](C)CO)C(=O)c2cc(NC(=O)c3ccccc3)ccc2O[C@@H](C)CCCCO[C@H]1CN(C)C(=O)c1ccncc1`, the activation (reporter increase) (at 16.7 µM unless noted) was -8.54%. In the case of `C[C@H]1CN([C@@H](C)CO)C(=O)Cc2cc(NS(=O)(=O)c3ccccc3)ccc2O[C@H]1CN(C)Cc1ccc(C(=O)Nc2ccccc2N)cc1`, the activation (reporter increase) (at 16.7 µM unless noted) was 71.5%. For the compound `Cc1ccc(S(=O)(=O)Nc2ccc3c(c2)CC(=O)N([C@@H](C)CO)C[C@H](C)[C@H](CN(C)Cc2ccc(C(=O)Nc4ccccc4N)cc2)O3)cc1`, for the setting “at 16.7 µM unless noted”, the activation (reporter increase) is 252% (active).

Turning to `Cc1ccc(S(=O)(=O)N(C)C[C@H]2Oc3ccc(NC(=O)CCC(F)(F)F)cc3C(=O)N([C@@H](C)CO)C[C@H]2C)cc1`, the activation (reporter increase) (at 16.7 µM unless noted) was 99.9% (active). On to `C[C@H](CO)N1C[C@H](C)[C@@H](CN(C)S(=O)(=O)c2ccc(F)cc2)Oc2ccc(NC(=O)CCC(F)(F)F)cc2C1=O`, for which the activation (reporter increase) reads like this: (at 12.5 µM) 1.48%; (at 16.7 µM) -2.79%.

For the compound `COc1ccc(S(=O)(=O)N(C)C[C@@H]2Oc3ccc(NC(=O)CCC(F)(F)F)cc3C(=O)N([C@@H](C)CO)C[C@H]2C)cc1`, the activation (reporter increase) (at 16.7 µM unless noted) is -0.455%. Consider `C[C@H]1CN([C@@H](C)CO)C(=O)Cc2cc(NS(=O)(=O)c3ccccc3)ccc2O[C@@H]1CN(C)Cc1ccc(C(=O)Nc2ccccc2N)cc1`, for which the activation (reporter increase) (at 16.7 µM unless noted) is -6.43%. Same read-out and setting: to `COCC(=O)Nc1ccc2c(c1)C(=O)N(C)[C@H]1CC[C@H](CC(=O)Nc3ccccc3)O[C@H]1CO2` belongs 1.21%.

Consider `NCC[C@@H]1CC[C@@H](NC(=O)C2CCCC2)[C@H](CO)O1`, for which, for the setting “at 16.7 µM unless noted”, the activation (reporter increase) is -3.47%. Same read-out and setting: under `CC(C)C#Cc1ccc([C@@H]2[C@@H](CO)N3CCCCN(C(=O)c4ccc5c(c4)OCO5)C[C@H]23)cc1` stands -24%. On the same count and under the same terms, under `Cc1c(-c2ccccc2)cn2c1-c1ccc(C)n1CC2` stands 248% [at 12.5 µM] (active); under `C[C@H]1CCCCO[C@H](CN(C)S(=O)(=O)c2cn(C)cn2)[C@@H](C)CN([C@@H](C)CO)C(=O)c2cc(NC(=O)C3CCCCC3)ccc2O1`, 1.57%. Same read-out and setting: to `CCCNC(=O)N(C)C[C@@H]1Oc2ncc(C#CC(C)C)cc2C(=O)N([C@H](C)CO)C[C@H]1C` belongs -5.52%. In the case of `CN1c2ccc(-c3ccccc3)cc2[C@H]2[C@H](CCN2C(=O)c2ccc3c(c2)OCO3)[C@H]1CO`, under “at 16.7 µM unless noted”, the activation (reporter increase) is 72.9%. Still for that read-out and setting: under `CC(C)CNS(=O)(=O)c1ccc(C(=O)Nc2ccc3c(c2)OCO3)cc1` stands 39.9% [at 12.5 µM]. Consider `O=C(COc1ccc(Cl)cc1)Nc1ccc2c(c1)OCO2`, for which the activation (reporter increase) (at 16.7 µM unless noted) is -4.55% [at 12.5 µM]. Same read-out and setting: under `CC(C)CNS(=O)(=O)c1ccc(OCC(=O)Nc2ccc3c(c2)OCO3)c(Cl)c1` stands 303% [at 12.5 µM] (active). `C[C@H](CO)N1C[C@H](C)[C@H](CN(C)S(C)(=O)=O)Oc2ncc(C3=CCCCC3)cc2C1=O`: the activation (reporter increase) (at 16.7 µM unless noted) is 2.67%. As for `CCCNC(=O)Nc1ccc2c(c1)C(=O)N(C)[C@@H]1CC[C@@H](CC(=O)NC)O[C@H]1CO2`, under “at 16.7 µM unless noted”, the activation (reporter increase) is -13.3%. Take `COCCn1c(SCC(=O)c2[nH]c(C)c(C(C)=O)c2C)nc2ccccc2c1=O`: the activation (reporter increase) (at 16.7 µM unless noted) was 272% [at 12.5 µM] (active). Consider `CN1C[C@H]2[C@@H](c3ccccc31)[C@@H](CO)N2Cc1ccccc1`, for which the activation (reporter increase) (at 16.7 µM unless noted) is 2.82%. Same read-out and setting: under `Cc1ccc(S(=O)(=O)NC2CCCCCC2)cc1` stands 106% [at 12.5 µM] (active). As to `CCOc1ccc(C(=O)Nc2cccc(-c3ccc4nncn4n3)c2)cc1`, the activation (reporter increase) (at 16.7 µM unless noted) was -5.49% [at 12.5 µM]. Still for that read-out and setting: under `C[C@@H]1CN([C@@H](C)CO)C(=O)c2cc(-c3cncnc3)cnc2O[C@H]1CN(C)C(=O)c1cccc(F)c1` stands -0.099%; under `C[C@@H]1CN([C@H](C)CO)C(=O)c2cc(NC(=O)NC3CCCCC3)ccc2O[C@@H](C)CCCCO[C@H]1CN(C)S(C)(=O)=O`, -11.1%.

`CO[C@H]1CN(C)C(=O)c2ccc(NC(=O)Cc3ccccc3)cc2OC[C@@H](C)N(C(C)=O)C[C@H]1C`: the activation (reporter increase) (at 16.7 µM unless noted) is -19.6%.

Regarding `CC(=O)N1[C@H](CO)[C@H]2c3ccccc3N(C(=O)c3ccc(F)cc3)C[C@H]21`, the activation (reporter increase) (at 16.7 µM unless noted) was -19.2%. With `O=C(c1ccccc1F)N1C[C@H]2[C@@H](c3ccccc31)[C@@H](CO)N2C(=O)c1ccc(F)cc1`, for the setting “at 16.7 µM unless noted”, the activation (reporter increase) was 471% (active). In the case of `C[C@@H]1CN([C@@H](C)CO)C(=O)c2cc(C#CC(C)(C)O)cnc2O[C@H]1CN(C)Cc1cccc(F)c1`, where the note is “at 16.7 µM unless noted”, the activation (reporter increase) was 0.476%. For the compound `CCC(=O)Nc1ccc2c(c1)C(=O)N(C)[C@@H]1CC[C@@H](CC(=O)NCCc3ccccc3)O[C@H]1CO2`, where the note is “at 16.7 µM unless noted”, the activation (reporter increase) is -4.08%. On the same count and under the same terms, to `Cc1ccccc1-c1cnc2c(c1)C(=O)N([C@@H](C)CO)C[C@@H](C)[C@@H](CN(C)CC1CCOCC1)O2` belongs -4.12%; to `CS(=O)(=O)N(CC(=O)Nc1ccc(Cl)c(Cl)c1)C1CCCCC1`, 174% [at 12.5 µM] (active). Still for that read-out and setting: to `CCOc1ccccc1CNS(=O)(=O)c1cc(-c2cc(C)no2)ccc1C` belongs 54.4% [at 12.5 µM]. `C[C@@H]1CN([C@H](C)CO)C(=O)Cc2cc(NS(=O)(=O)c3ccc(F)cc3)ccc2O[C@H]1CN(C)C`: the activation (reporter increase) (at 16.7 µM unless noted) is 4.8%. Consider `CC(C)c1cc(C(=O)O)n[nH]1`, for which the activation (reporter increase) (at 16.7 µM unless noted) was 143% [at 12.5 µM] (active). `COc1cccc(-c2cnc3c(NC(C)=O)cc(-c4cc(F)ccc4OC)cn23)c1`: for the setting “at 16.7 µM unless noted”, the activation (reporter increase) is 36.5% [at 12.5 µM]. Consider `COCCn1c(SCC(=O)Nc2ccc3c(c2)CCC3)nc2ccccc2c1=O`, for which the activation (reporter increase) (at 16.7 µM unless noted) was 1.43% [at 12.5 µM]. On the same count and under the same terms, under `CCC(=O)N(C)C[C@H]1Oc2cc(-c3ccc(C)cc3)ccc2S(=O)(=O)N([C@@H](C)CO)C[C@H]1C` stands -15.3%; under `O=C(c1cccnc1)N1C[C@H]2[C@@H](c3ccccc31)[C@@H](CO)N2C(=O)Nc1ccccc1F`, -2.82%; under `CO[C@H]1CN(C)C(=O)c2ccc(NS(=O)(=O)c3ccccc3C)cc2OC[C@H](C)NC[C@H]1C`, 6.89%.

On to `COc1ccc(OC)c(S(=O)(=O)Nc2c(C)nn(C)c2C)c1`, for which the activation (reporter increase) (at 16.7 µM unless noted) was 21.9% [at 12.5 µM].

As to `COCCn1c(C)cc(C(=O)CSc2nc3ccccc3c(=O)n2C(C)COC)c1C` (stereo not drawn), the activation (reporter increase) (at 16.7 µM unless noted) is -1.04% [at 12.5 µM]. Turning to `O=S(=O)(Nc1ccc(Oc2ncccn2)c(Cl)c1)c1ccc(F)cc1`, the activation (reporter increase) (at 16.7 µM unless noted) is 8.55% [at 12.5 µM].
